Source: PubChem BioAssay (NCATS)
Values without a mark were called inactive. Calls come from the whole dose curve; as a rule, active = well fitted inhibition curve with a large enough effect; inconclusive = small, poorly fitted or top-dose-only effect; inactive = flat fitted curve, though single readings scatter. Where a SMILES comes first, the peptide text is derived from it. [ ]: non-standard residue; d: D form. The star is where a group is joined. Dolaproine = CO[C@@H]([C@@H]1CCCN1)[C@@H](C)C(=O)O; Dil = CC[C@H](C)[C@H](NC)[C@@H](CC(=O)O)OC; Doe = c1ccc(C[C@H](N*)c2nccs2)cc1; Aib = CC(C)(N)C(=O)O

The molecules below were run on Nanoluciferase (engineered Oplophorus gracilirostris luciferase) (assay: Primary Nanoluciferase (NLuc) qHTS assay for identification of artifact compounds. (AID 1845222)). Settings: NLuc-conditioned medium, Nano-Glo luminescence, 5 min; series mostly up to 54.1 µM; activity, negative = inhibition: at the top concentration.
Description: PI: Alexander Tropsha Ph.D.
UNC Eshelman School of Pharmacy
University of North Carolina, Chapel Hill, North Carolina
Hits from high-throughput screening (HTS) of chemical libraries are often false positives due to their interference with the assay detection technology. In response to this problem, we generated the largest publicly available library of chemical liabilities and developed a free webtool to predict HTS artifacts, both of which are described herein. More specifically, we generated, curated, and integrated HTS datasets for thiol reactivity, redox activity, and luciferase (firefly and nano) activity. Using these curated datasets, we developed and validated several Quantitative Structure-Interference Relationship (QSIR) models to predict nuisance behavior. […] These models were employed for virtual profiling of the National Center for Advancing Translational Science's (NCATS) in-house library, and 256 compounds for each assay were selected for the experimental validation of nuisance behavior. The BA for these external predictions ranged from 58 to 78% for compounds within the applicability domains of the models. […] The models developed in this study, along with aggregation models previously developed by our group (SCAM Detective) were implemented in "Liability Predictor," an online tool which may be used as part of chemical library design or for triaging HTS hits. Both the models and the curated datasets are publicly available at https://liability.mml.unc.edu/.
SEQUENCE No. (e.g., 1, 2, 3, etc.); […] (e.g., Cells, Incubation, Reagent, etc.); VALUE; DESCRIPTION.
1; Reagent; 2 uL; Nanoluciferase media.
2; Compounds and control; 16 nL; Kalypsis pin tool (Wako USA) equipped with a 1536-well pin head.
4; Reagent; 2 uL; Luciferase enzyme.
6; Detection; Luminescence, ViewLux microplate reader.
NOTES (numbers refer to Sequence numbers above)
1. Medium was collected from the culture flasks of NLuc-expressing S16 cells (80% confluent) prior to cell plating, filtered through a 0.22um filter, and frozen at -20C prior to use. Media was diluted (1:55) and 2 uL was dispensed into all wells of a 1536-well assay plate (solid-bottom white plate; Greiner Bio One, Monroe, NC).
2. A Wako Pin-tool (Wako Automation, Richmond, VA) was used to transfer 16 nL of compounds (consisting of 7-plates in qHTS format, final concentration range 18.3 nM to 114 uM) or control Cilnidipine (final concentration range 623 nM to 80 uM).
3. 15 min. incubation at room temperature protected from light.
4. 2 uL of NLuc substrate (1:100 in Nano-Glo luciferase buffer; Nano-Glo luminescence assay, Promega, Madison, WI) was dispensed for a final assay volume of 4 uL.
5. Plates were centrifuged (121xg, 15 seconds) and incubated for 5 minutes.
6. Samples were read for luminescence on a ViewLux CCD imager (PerkinElmer). Data were normalized to no-enzyme (0% activity) and no-inhibitor (DMSO; 100%) controls and the resulting percent inhibition data were fitted to a 4-parameter Hill equation using NCATS in-house software.

SMILES | activity, negative = inhibition
C[C@H]1O[C@@H](O[C@H]2CC[C@]3(C=O)C4CC[C@]5(C)[C@@H](C6=CC(=O)OC6)CC[C@]5(O)[C@@H]4CC[C@]3(O)C2)C[C@@H](O)[C@@H]1O (stereo not given in full) | -1.38% [at 25.7 µM]
COC(=O)C1=COC(C)C2CN3CCC4(C(=O)Nc5ccccc54)C3CC12 (stereo not given) | 0.912%
CN(Cc1cccc(-c2ccncc2)c1)C(=O)Oc1ccc(-c2ccc(C(N)=O)cc2)cc1 | -8.58%
CC(=O)OC[C@]12C[C@H](O)C(C)=C[C@H]1O[C@@H]1[C@H](O)[C@@H](OC(C)=O)[C@@]2(C)[C@]12CO2 | 3.64%
COC1CC(O[C@H]2CC[C@@]3(C)C(CCC4C3CC[C@]3(C)[C@@H](C5=CC(=O)OC5)CC[C@]43O)C2)OC(C)C1O (stereo not given in full) | -4% [at 25.7 µM]
CCCCCn1cc(C(=O)c2cccc3ccccc23)c2ccccc21 | 2.41%
Cc1sc2c(c1C)C(c1ccc(Cl)cc1)=N[C@@H](CC(=O)Nc1ccc(O)cc1)c1nnc(C)n1-2 | -3.15% [at 11.6 µM]
CN1C(=O)N(c2ccc(C#N)c(C(F)(F)F)c2)C(=O)[C@@]1(CO)c1ccccc1 | -2.48%
C=C(C)C(=O)O[C@H]1[C@@H]2[C@H](C)C(=O)O[C@@H]2C[C@@H](C)[C@@H]2C=CC(=O)[C@]21C | 3.03%
CC1=C[C@H]2O[C@@H]3C[C@H]4OC(=O)/C=C/C=C/C(=O)OCC/C(C)=C/C(=O)OC[C@@]2(CC1)[C@]4(C)[C@]31CO1 | -1.43% [at 25.7 µM]
CC1=CC2/C=C(\C)CCC(O)C(O)C(O)CC(=O)C23C(=O)NC(CC(C)C)C3C1C (stereo not given) | -3.74% [at 25.7 µM]
COc1ccc(CCNCc2ccc(OC)c3ccccc23)cc1 | 1.86%
CCC(C)/C=C(C)/C=C/C1=CC2=C(Cl)C(=O)C(C)(OC(C)=O)C(=O)C2=CO1 (stereo not given) | -12.9%
CC1=CC(=O)[C@@H](O)[C@]2(C)C3[C@@H](O)[C@@H]4OC(=O)[C@@H]([C@H]4C)[C@]3(C)C(=O)C[C@@H]12 (stereo not given in full) | -0.731%
C=C(CO)[C@@]12O[C@@H]1[C@@]1(C)C(=CC2=O)CC[C@@H](O)[C@@H]1C | 3.96%
CCCN(CCC)[C@@H]1CCc2ccc3[nH]c(C#N)cc3c2C1 | 0%
CC(=O)OC[C@]12[C@H](OC(C)=O)C(=O)[C@@H]3[C@@H](O)[C@@]14O[C@@]3(C)COC(=O)c1cccnc1[C@@H](C)[C@H](C)C(=O)O[C@@H]([C@H](OC(C)=O)[C@@H]2OC(C)=O)[C@]4(C)O | 4.45% [at 25.7 µM]
CC(=O)O[C@H]1C(=O)[C@]2(C)C(O)C[C@H]3OC[C@@]3(OC(C)=O)[C@H]2[C@H](OC(=O)c2ccccc2)[C@]2(O)C[C@H](O)C(C)=C1C2(C)C (stereo not given in full) | -2.63% [at 25.7 µM]
Fc1cc(F)c2c(c1)C1C=CCC1C(c1cccnc1)N2 (stereo not given) | 0.158%
CO[C@H]1C[C@H](O[C@H]2CC[C@]3(C=O)[C@H]4CC[C@]5(C)[C@@H](C6=CC(=O)OC6)CC[C@]5(O)[C@@H]4CC[C@]3(O)C2)O[C@H](C)[C@H]1O | 0% [at 25.7 µM]

SMILES | activity, negative = inhibition
CC(C)(O)/C=C/C(=O)[C@](C)(O)[C@H]1[C@H](O)C[C@@]2(C)[C@@H]3CC=C4[C@@H](C[C@H](O)C(=O)C4(C)C)[C@]3(C)C(=O)C[C@]12C | 3.5% [at 25.7 µM]
NCCCCCNC1(c2ccccc2)CCCCC1 | 3%
CO[C@@H]1[C@H](O)[C@@H](O[C@@H]2C[C@H]3CC[C@@H]4C(CC[C@]5(C)[C@@H](C6=CC(=O)OC6)CC[C@]45O)[C@@]3(C)[C@H](O)C2)O[C@H](C)[C@@H]1O (stereo not given in full) | 0.926% [at 25.7 µM]
CO[C@H]1[C@H](O)[C@H](O[C@H]2CC[C@]3(C=O)C4CC[C@]5(C)[C@H](C6=CC(=O)OC6)CC[C@]5(O)C4CC[C@@H]3C2)O[C@@H](C)[C@@H]1O (stereo not given in full) | -5.71% [at 25.7 µM]
COC(=O)[C@@]1(C)C(=O)C=C[C@]2(C)c3c(O)cc(C(C)C)cc3[C@H](O)[C@@H](OC(C)=O)C12 (stereo not given in full) | -0.256% [at 25.7 µM]
CCC1=CC2CN3CCc4c([nH]c5ccccc45)[C@@](C(=O)OC)(C2)[C@@H]13 | -1.69%
COc1ccc(CN(C(=O)[C@@H](N)Cc2c(C)cc(C(N)=O)cc2C)[C@@H](C)c2ncc(-c3ccccc3)[nH]2)cc1C(=O)O | -0.285%
CCN1C[C@]2(COC)CC[C@H](O)[C@@]34C5C[C@@H]6[C@@H](OC)C[C@@](OC(C)=O)(C5[C@@H]6OC(C)=O)[C@H]([C@H](OC)C23)[C@@H]14 (stereo not given in full) | 1.65% [at 25.7 µM]
CC[C@@H]1/C=C/C=C/C[C@H](C)C(O)[C@](C)(O)C(=O)[C@H](C)C(O)[C@H](C)C(=O)[C@H](C)[C@@H](O)[C@H](C)/C=C/C(=O)O[C@H]2[C@@H](C)[C@@H](CC1)O[C@]1(O[C@H](C[C@H](C)O)[C@H](C)CC1=O)[C@@H]2C (stereo not given in full) | -0.681% [at 11.6 µM]
Cc1c(N2C(=O)[C@@H]3[C@H](O)CCN3C2=O)ccc(C#N)c1Cl | 2.81%
CN1CCC2=C(C1)c1ccccc1Cc1ccccc12 | 3.44%
O=C(N1CCCCC1Cc1ccccc1)n1cc(-c2ccc(-c3ccccc3)cc2)nn1 (stereo not given) | 0.364%
CC(=O)OC[C@]12C[C@H](OC(=O)CC(C)C)C(C)=C[C@H]1O[C@@H]1[C@H](O)[C@@H](OC(C)=O)[C@@]2(C)[C@@]12CO2 | 2.25% [at 25.7 µM]
CCOC(=O)Nc1ccc(NCc2c(C)cc(C)cc2C)cc1N | 4.85%
C[C@H]1CCC/C=C/C2C[C@H](O)C[C@H]2[C@H](O)/C=C/C(=O)O1 (stereo not given in full) | -0.0807%
CC1=CC2/C=C(\C)CCC(O)C(O)/C=C/C(=O)OC23C(=O)NC(CC(C)C)C3C1C (stereo not given) | 0.364% [at 25.7 µM]
Cc1ccc(Cn2nc(C(=O)N[C@@H]3C(C)(C)[C@@H]4CC[C@@]3(C)C4)cc2-c2ccc(Cl)c(C)c2)cc1 | 4.78%
C=CCN1CC[C@]23c4c5ccc(O)c4O[C@H]2[C@@H](O)CC[C@@]3(O)[C@H]1C5 | -0.43%
COC1C=CC23c4cc5c(cc4COC2(O)CN(C)C3C1)OCO5 (stereo not given) | 2.5%
CC[C@H](C)[C@@H]([C@@H](CC(=O)N1CCC[C@H]1[C@H](OC)[C@@H](C)C(=O)N[C@@H](Cc1ccccc1)c1nccs1)OC)N(C)C(=O)[C@@H](NC(=O)C(C)(C)N)C(C)C (H-[Aib]V[Dil][Dolaproine]-Doe) | 4.31%
